# Screening results deposited in PubChem by National Center for Advancing Translational Sciences (NCATS).
# B2AR arrestin – recruits beta-arrestin to the human beta2-adrenergic receptor; P07550; beta-arrestin recruitment to beta2AR, cell-based reporter; Potency, µM (titrated, usually from 46.1 µM), for the others: top-dose activation, actives largely listed as activators; 330,000 tested, 0.02% active;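 note: potency is the fitted concentration of half-maximal effect; 0% = DMSO controls and full agonism = EC100 isoproterenol or metaproterenol; nearly all actives have a fitted effect of over 65% in size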
# VP16 counter – inhibits Gal4-VP16 luciferase reporter, ROR gamma counter-screen. Drosophila S2 Gal4-VP16 UAS-luciferase, luminescence, 20 h. AID 2546. 310,000 tested, 3.5% active. Potency, µM (doses to about 53.6 µM), for inactives: at the highest dose activity, negative = inhibition, hits mostly inhibitors;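 note: Gal4-VP16 expression switched on by copper sulfate through the metallothionein promoter; potency is the fitted concentration of half-maximal effect; nearly all actives have a fitted effect of over 50% in size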
# TSHR antagonist – human thyrotropin receptor antagonism | 330,000 tested, 0.2% active | AID 504810 | TSHR-expressing cells, TSH-stimulated cAMP HTRF, 2 h; active compounds read low | P16473 | activity change, negative = inhibition, % at 11.5 µM;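 active = activity change below a set negative limit, meaning inhibition stronger than a set level, cut at about -70% in these data; inconclusive = activity change between two set negative limits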
#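 Antagonism was scored as loss of TSH-driven cAMP in TSHR cells, stimulated with 4nM TSH (EC80) for 2 hours at 37 deg C and detected by homogeneous HTRF competition immunoassay.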
# ELG1 repair inh – ELG1-dependent DNA repair inhibition; HEK293T ELG1-luciferase reporter, luminescence, 16 h; DNA damage induced by 5-fluorouridine; Potency, µM (series often up to 46.1 µM), inactives show top-dose activity change, negative = inhibition, usual class: inhibitors; 330,000 tested, 2.3% active; note: potency is the fitted concentration of half-maximal effect; nearly all actives have a fitted effect of over 55% in size
#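 Step one: seed 2,000 cells per well. Step two: pin-transfer compound or DMSO alongside 5-fluorouridine. Step three: incubate 16 hr, 37 °C, 5% CO2. Step four: add ONE-Glo, wait 30 min, read luminescence.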
# RORg inh – ROR gamma (mouse) transcription inhibition; Potency, µM (top dose mostly 53.6 µM), without a hit: at the top dose activity change, negative = inhibition, usual class: inhibitors; AID 2551; P51450; Drosophila S2 Gal4-RORgamma UAS-luciferase reporter, 20 h; 310,000 tested, 5.4% active; note: potency is the fitted concentration of half-maximal effect; nearly all actives have a fitted effect of over 60% in size
# Target sequence (P51450 whole entry, looked up, the tested form may be a part): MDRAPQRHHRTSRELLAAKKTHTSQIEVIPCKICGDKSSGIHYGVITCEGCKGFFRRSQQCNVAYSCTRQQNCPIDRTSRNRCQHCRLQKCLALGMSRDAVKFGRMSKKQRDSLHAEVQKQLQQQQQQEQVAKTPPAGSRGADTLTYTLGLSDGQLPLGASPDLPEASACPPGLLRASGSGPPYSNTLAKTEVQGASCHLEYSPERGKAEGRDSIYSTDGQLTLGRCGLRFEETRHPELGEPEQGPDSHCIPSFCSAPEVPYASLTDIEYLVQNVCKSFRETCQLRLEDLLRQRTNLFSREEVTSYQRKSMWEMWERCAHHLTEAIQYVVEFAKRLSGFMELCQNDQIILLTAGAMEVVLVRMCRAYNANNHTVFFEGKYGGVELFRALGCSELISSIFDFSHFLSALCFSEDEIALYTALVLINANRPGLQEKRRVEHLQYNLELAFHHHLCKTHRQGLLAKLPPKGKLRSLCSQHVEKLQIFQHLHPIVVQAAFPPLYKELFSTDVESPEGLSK
#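 In this cell-based reporter format, copper sulfate (700 uM final) drives Gal4–ROR gamma fusion expression from a metallothionein promoter in Drosophila Schneider cells; compounds preincubated 1 hr, reporter read after 20 hr at ambient temperature.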
# The depositor's hits bear a star; u = inconclusive; x = no result shown; [ ] = another dose, or the depositor's remark. Sampled rows, rich in hits. Any-hit rate of the full collection: about 7.5%. Unless noted, calls come from the whole dose curve; as a rule, active = well fitted curve in the direction sought with a large enough effect; inconclusive = small, poorly fitted or top-dose-only effect, or another doubt; inactive = no such curve, though single readings can be large; an effect the other way counts as inactive or inconclusive. Unless noted, % is set by controls: 0 for no effect and ±100 for the full control effect.
SMILES,B2AR arrestin,VP16 counter,TSHR antagonist,ELG1 repair inh,RORg inh
Cc1nc(=S)n(-c2ccccc2)[nH]1,0%,u,-1,14%,u
Cc1ccc(-n2c(C)n[nH]c2=S)cc1,-1%,u,-1,15%,11µM*
CN(C)C1CCN(CCCOc2ccc(-c3ccc(C#N)cc3)cc2)C1 (stereo not given),x,-3%,x,x,2%
Cc1ccc(C(=O)OCC(=O)c2c[nH]c3ccccc23)cc1S(=O)(=O)N1CCCCC1,1%,-5%,-1,26µM*,u
Cc1ccc(Cc2cnc(N3C(=N)SC(c4ccccc4)C3=O)s2)cc1 (stereo not given),0%,4µM*,-27,u,11µM*
Cc1onc(-c2ccccc2Cl)c1C(=O)Nc1ccc(-c2cn3cccnc3n2)cc1,0%,-16%,23,13µM*,2%
Cc1ccc(N(C)S(=O)(=O)c2cccc(C(=O)Nc3nnc(C4CC4)s3)c2)cc1,0%,-8%,0,u,11µM*
CC(C)(C)c1ccc(Oc2ccc(NC(=O)c3cccs3)cn2)cc1,0%,u,-18,6.5µM*,u
O=C(Nc1ccc(Cl)cc1)/C(=C/c1ccc([N+](=O)[O-])cc1)c1nc2ccccc2s1,0%,5µM*,-19,u,5µM*
CCOC(=O)c1c(NC(=O)c2ccc(C)cc2)sc2c1CC(C)(C)OC2,0%,1%,-10,8.2µM*,-7%
CC1=CC(=O)C2=C(C)C[C@@H]3OC(=O)[C@@H](C)[C@H]3C=C12,x,1%,x,x,-18%
Cc1ccc(C(=O)COC(=O)c2cccc([N+](=O)[O-])c2)s1,0%,x,6,u,x
CCc1nnc(NC(=O)c2cc(S(=O)(=O)N3CCOCC3)ccc2N2CCCCC2)s1,0%,1%,-12,-6%,-3%
CC1CC(=S)Nc2ccccc2N1C(=O)Nc1ccccc1 (stereo not given),0%,u,18,14%,10µM*
Cc1cc(-c2nnc(SCC(=O)Nc3cccc(Cl)c3)n2N)n[nH]1,0%,u,-8,5%,-21%
COc1ccc(Nc2nc(C)c3ccccc3n2)cc1,0%,-27%,-2,u,u
Cc1ccc(C(=O)N/N=C/C=C/c2ccccc2)cc1,-1%,7.9µM*,8,-9%,3.2µM*
O=C(NC1CCCCC1)N1CCN(c2nc(-c3ccccc3)cs2)CC1,0%,u,2,10%,11µM*
Cc1ccc(C(=O)N/N=C/C2=Cc3ccccc3OC2C)cc1 (stereo not given),0%,u,-23,0%,3.2µM*
O=C(/C(=C\c1ccccc1)c1nc2ccccc2[nH]1)c1ccc(Cl)cc1,0%,u,-9,u,u
CCCC(=O)Nc1sc2c(c1C(=O)OCC)CC(C)(C)OC2,0%,-1%,0,7.3µM*,3%
CCOC(=O)c1cnc2ccc(OCC)cc2c1NCc1cccnc1,10%,-9%,-3,u,10%
CN1CCN(c2ccccc2NC(=O)c2ccccc2F)CC1,-1%,1%,14,-10%,11%
Cc1cc(C)nc(N/N=C/c2ccc3c(c2)OCCO3)n1,0%,-18%,-3,u,u
CC(=O)C[C@H](O)[C@@H](NC(=O)OC(C)(C)C)C(C)C,x,-4%[10 µM],x,x,-3%[10 µM]
SMILES,B2AR arrestin,VP16 counter,TSHR antagonist,ELG1 repair inh,RORg inh
C=CCn1c(=O)c(C(=O)NCCc2ccccc2)c(O)c2ccccc21,0%,u,-20,-5%,14µM*
Cc1cc(C(=O)N/N=C/C=C/c2ccccc2)c(C)o1,1%,11µM*,-4,-1%,7.9µM*
Cc1ccc2nc(-c3ccc(O)c(O)c3)cn2c1,0%,u,-16,u,4%[1.91 µM]
CCOc1ccc(S(=O)(=O)Nc2ccc3c(c2)n(C)c(=O)n3C)cc1,0%,0.1µM*,-5,2%,u
CCN(CC)CCNc1nc(C(F)(F)F)nc2c1nnn2Cc1ccccc1,-1%,x,-9,-3%,x
CC1CCC(C(C)C)C(=O)C1 (stereo not given),x,-7%,x,x,-1%
CCn1cc(C(=O)O)c(=O)c2cnc(N3CCN(C(=S)NC(=O)c4ccc(Br)cc4)CC3)nc21,0%,-10%,-2,0%,0.56µM*
CC1(C)Cc2c(sc(NC(=O)COc3cccc4ccccc34)c2C#N)C(C)(C)N1,-2%,5µM*,-22,u,8.9µM*
Cc1ccc(S(=O)(=O)N2CCCCC2)cc1NC(=O)Cc1c[nH]c2ccccc12,0%,-15%,-5,-20%,u
CN1CCN(c2ncncc2-c2cccnc2)CC1,x,4%,x,x,-4%
CN(C)c1ncnc2ccc(-c3ccccc3C#N)cc12,x,8%,x,x,4%
CC(C)[C@H](NS(=O)(=O)c1ccccc1)C(=O)OCC(=O)NC(=O)NC1CCCCC1,-1%,x,-16,16µM*,x
Nc1ccc(-c2nc3ccccc3o2)cc1,0%,0%,6,u,-25%
CO[C@@H]1/C=C\CC(=O)N[C@@H](C)C(=O)OC[C@H](NS(=O)(=O)c2ccc(C)cc2)[C@H](C)/C=C\CC(=O)OC[C@H]1C,x,3%[10 µM],x,x,-15%[10 µM]
CC(C)(C)c1ccc(OCc2ccc(C(=O)N/N=C/c3ccc([N+](=O)[O-])cc3)o2)cc1,0%,10µM*,5,27%,u
CCOC(=O)C1=C(COC(=O)[C@H](C)NS(=O)(=O)c2ccc(NC(C)=O)cc2)NC(=O)NC1C (stereo not given in full),0%,x,-12,18%,x
Brc1ccc(-c2cnc3n2CCCC3)cc1,0%,u,-4,3%,u
COCCNC(=S)N/N=C/c1ccc(OCc2ccc(C(=O)OC)cc2)c(OC)c1,0%,7.1µM*,-14,13%,2.2µM*
COc1ccc2c(c1)C(C)=CC(C)(C)N2S(=O)(=O)c1ccc(C)cc1,0%,1%,-1,-3%,-39%
COc1ccc(OC)c(S(=O)(=O)NNC(=S)Nc2ccc3c(c2)OCO3)c1,0%,u,4,7%,10µM*
Cc1nnc(SCC2=C(C(=O)O)N3C(=O)[C@@H](NC(=O)Cn4cnnn4)[C@@H]3SC2)s1,x,-10%[17 µM],x,x,-4%[16.9 µM]
CCCNC(=O)c1nnsc1S(=O)(=O)c1ccc(Cl)cc1,-2%,3.2µM*,u,u,1.1µM*
C(=N\Nc1ccc2ccccc2n1)/c1ccc2c(c1)OCCO2,0%,2µM*,-7,u,2.5µM*
COc1cc(OC)c2c(C)cc(=O)oc2c1C(CCN1CCCC(C)C1)c1ccc(N(C)C)cc1 (stereo not given),x,4%,x,x,-27%
O=C(Nc1nc2ccccc2[nH]1)c1cccc([N+](=O)[O-])c1,6%,u,10,u,0.89µM*
COc1cc(OC)cc(-c2cc3nc4c(c(N5CCN(c6ncccn6)CC5)n3n2)CCCC4)c1,0%,1%,-9,15µM*,19%
CCOC(=O)c1cccc(NC(=O)c2ccc(-n3cnnn3)cc2)c1,3%,x,23,15%,x
CCOc1cc(N2CCOCC2)c(OCC)cc1NC(=O)c1ccc(S(C)(=O)=O)cc1,1%,-1%[10 µM],-8,-9%,12%
